Source: PubChem BioAssay (NCATS)
Results filed as inconclusive are left out. Active and inactive are the calls of the source. Calls come from the whole dose curve; as a rule, active = well fitted curve in the direction sought with a large enough effect in the signal ratio (not every such curve was filed as active); inconclusive = small, poorly fitted or top-dose-only effect, or effect the other way, or a change in a side signal; inactive = no such curve, though single readings can be large or run the other way; the % refers to the signal ratio.

These molecules were tested against Tyrosine-protein phosphatase non-receptor type substrate 1 (Homo sapiens) + Leukocyte surface antigen CD47 (Homo sapiens) (UniProt P78324+Q08722) (assay: CD47-SIRPalpha protein protein interaction - HTRF assay qHTS validation (AID 1347058; note: 0% is about no effect)). Details: TR-FRET HTRF CD47-His / biotin-SIRPalpha binding, ratio 665/615; series mostly up to 38.3 µM; activity change, negative = inhibition: at the top concentration.
Description: SIRPalpha is a myeloid cell expressed immunomodulatory receptor that binds the tumor expressed immune checkpoint CD47. Therapeutic disruption of this interaction leads to immune-mediated tumor rejection. This assay was used to quantitate CD47-SIRPalpha binding biochemically and evaluate chemical libraries for novel CD47-SIRPalpha inhibitors. To recapitulate the biological interaction of CD47 and SIRPalpha, we designed expression constructs to produce their recombinant, soluble, extracellular interaction domains. CD47 was produced with an N-terminal 6His tag. SIRPalpha was produced with an N-terminal Avi-Tag for site-specific biotin incorporation. The CD47-SIRPalpha interaction was measured by TR-FRET using affinity tag linked reagents (anti-6His-Eu donor and streptavidin-XL665 acceptor). SIRPalpha without biotin incorporation was used as a positive control inhibitor.
SEQUENCE No. (e.g., 1, 2, 3, etc.); […] (e.g., Cells, Incubation, Reagent, etc.); VALUE and DESCRIPTION.
1a. Reagent. 3 uL CD47-His (12.5 nM) and Anti-His Eu Donor reagent (0.7 nM) added to respective wells in Assay buffer; white/solid bottom high base, med bind 1536-well plates (Greiner 789075)
1b. Reagent. 2 uL Assay buffer negative control for background fluorescence
2. Reagent. 23 nL library compounds (7-pt, 1:4 intraplate titration series) or DMSO control transferred by Pin Tool
3. Centrifuge. Centrifuge plate for 30 s at 1000 RPM
4. Incubation.#Incubate reagents at room temperature for 30 min, protected from light
5. Reagent. 2 uL SIRPalpha-biotin (100 nM) in Assay buffer
6. Incubation.#Incubate reagents at room temperature for 30 min, protected from light
7. Reagent. 1 uL SAV-XL665 (85 nM) acceptor reagent added to respective wells
8. Centrifuge. Centrifuge plate for 30 s at 1000 RPM
9. Incubation. Incubate reagents at room temperature for 30 min, protected from light
10. Detector. Measure Top TR-FRET on EnVision (Eu/APC filter set); calculate ratio Ch1/Ch2
1. Assay buffer composition.#Phosphate buffered saline (PBS; 10 mM Phosphate, 137 mM NaCl, and 2.7 mM KCl; pH 7.4), 0.05% IGEPAL CA-630
2. 23nL of […] library compounds (7 plates) or DMSO vehicle control transferred to 9 Greiner white/solid bottom high base, TC plates in 7 interplate 1:5 titrations (see Yasgar, A. et al. 2008) with Pintool. Two of the 9 plates are DMSO-only in compound field at beginning and end of compound library-treated plates.
10. Detector settings#Mirror = LANCE/DELFIA Dual Enh; Ex. Filter = UV2[TRF] 320; Em. Filter = APC 665; 2nd Em. Filter = Europium 615; Measurement h = 6.5; Ex. light (%) = 100; Delay = […]; Window t = 100 us; No. Seq. windows = 1; Time between flashes = 2000us; No. of flashes = 100; No. of flashes for 2nd detector = 100; Calculation: "Ratio Ch1/Ch2"

Tyrosine-protein phosphatase non-receptor type substrate 1 (Homo sapiens) + Leukocyte surface antigen CD47 (Homo sapiens), sequence (P78324 whole entry, looked up): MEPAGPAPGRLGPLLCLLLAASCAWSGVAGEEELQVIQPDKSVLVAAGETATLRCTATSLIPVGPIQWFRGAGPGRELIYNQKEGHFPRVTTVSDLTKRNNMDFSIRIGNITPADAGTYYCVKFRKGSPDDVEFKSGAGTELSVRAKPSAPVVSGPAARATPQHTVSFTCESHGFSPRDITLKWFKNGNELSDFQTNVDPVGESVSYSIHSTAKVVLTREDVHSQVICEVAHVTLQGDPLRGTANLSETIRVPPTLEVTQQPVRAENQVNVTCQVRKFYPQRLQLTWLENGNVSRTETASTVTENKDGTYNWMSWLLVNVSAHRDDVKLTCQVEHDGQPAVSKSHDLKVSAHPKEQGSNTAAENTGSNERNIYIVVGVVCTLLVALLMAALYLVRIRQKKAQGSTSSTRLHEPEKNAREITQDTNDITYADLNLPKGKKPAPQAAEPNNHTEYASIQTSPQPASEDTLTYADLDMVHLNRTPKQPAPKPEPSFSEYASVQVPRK
Tyrosine-protein phosphatase non-receptor type substrate 1 (Homo sapiens) + Leukocyte surface antigen CD47 (Homo sapiens), sequence (Q08722 whole entry, looked up): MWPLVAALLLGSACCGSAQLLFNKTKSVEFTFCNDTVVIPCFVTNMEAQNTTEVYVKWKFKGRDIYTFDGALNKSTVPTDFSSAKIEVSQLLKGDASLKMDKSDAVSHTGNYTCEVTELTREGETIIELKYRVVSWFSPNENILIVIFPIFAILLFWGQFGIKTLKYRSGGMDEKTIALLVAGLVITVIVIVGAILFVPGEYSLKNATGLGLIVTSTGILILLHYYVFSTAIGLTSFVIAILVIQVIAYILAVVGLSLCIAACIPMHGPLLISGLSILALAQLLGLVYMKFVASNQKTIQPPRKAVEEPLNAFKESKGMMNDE

| SMILES | activity change, negative = inhibition |
| --- | --- |
| CN(C)CCCN1c2ccccc2CCc2ccccc21 | -2.86% (inactive) |
| CC(CN(C)C)CN1c2ccccc2CCc2ccccc21 (stereo unspecified) | -1.52% (inactive) |
| CSc1ccc2c(c1)C(N1CCN(C)CC1)Cc1ccccc1S2 (stereo unspecified) | -2.15% (inactive) |
| CCN(CC)CCNC(=O)c1cc(Cl)c(N)cc1OC | 0.289% (inactive) |
| CC(C)NC[C@H](O)c1ccc(O)c(O)c1 | 11.9% (inactive) |
| CC(C)C(=O)c1c(C(C)C)nn2ccccc12 | -0.329% (inactive) |
| Nc1ncnc2c1ncn2[C@@H]1O[C@H](CO)[C@@H](O)[C@H]1O | 3.09% (inactive) |
| C[C@H](NC(CCc1ccccc1)C(=O)O)C(=O)N1CCC[C@H]1C(=O)O (stereo partly specified) | 1.13% (inactive) |
| CC(C)c1c(C(=O)Nc2ccccc2)c(-c2ccccc2)c(-c2ccc(F)cc2)n1CC[C@@H](O)C[C@@H](O)CC(=O)O | 2.32% (inactive) |
| COc1ccc(Cl)cc1C(=O)NCCc1ccc(S(=O)(=O)NC(=O)NC2CCCCC2)cc1 | 1.61% (inactive) |
| CC[C@H]1CN2CCc3cc(OC)c(OC)cc3[C@@H]2C[C@@H]1C[C@H]1NCCc2cc(OC)c(OC)cc21 | 3.32% (inactive) |
| CC(C(O)c1ccc(O)cc1)N1CCC(Cc2ccccc2)CC1 (stereo unspecified) | -1.71% (inactive) |
| C[C@]12CC[C@@H]3c4ccc(O)cc4CC[C@H]3[C@@H]1CCC2=O | -11% (inactive) |
| CN(C)CCC=C1c2ccccc2CCc2ccccc21 | -2.05% (inactive) |
| CC(C)(C)[C@]1(O)CCN2C[C@H]3c4ccccc4CCc4cccc(c43)[C@@H]2C1 | 0.949% (inactive) |
| CCCn1cnc2c1c(=O)n(CCCCC(C)=O)c(=O)n2C | -4.69% (inactive) |

| SMILES | activity change, negative = inhibition |
| --- | --- |
| OCc1cc(C(O)CNCCCCCCOCCCCc2ccccc2)ccc1O (stereo unspecified) | 12.5% (inactive) |
| Cc1c(O)cccc1C(=O)N[C@@H](CSc1ccccc1)[C@H](O)CN1C[C@H]2CCCC[C@H]2C[C@H]1C(=O)NC(C)(C)C | -3.76% (inactive) |
| CCN(CC)CCOC(=O)C1(C2CCCCC2)CCCCC1 | 0.321% (inactive) |
| C[C@H]1O[C@@H](n2cc(F)c(=O)[nH]c2=O)[C@H](O)[C@@H]1O | -0.0087% (inactive) |
| O=C1NC(=O)[C@@]2(CCOc3ccc(F)cc32)N1 | 3% (inactive) |
| CNCC(O)c1ccc(O)c(O)c1 (stereo unspecified) | 12.1% (inactive) |
| CC(=O)OCC(=O)[C@@]1(O)CC[C@H]2[C@@H]3CCC4=CC(=O)CC[C@]4(C)[C@H]3C(=O)C[C@@]21C | -1.02% (inactive) |
| CN1CCC[C@@H]1Cc1c[nH]c2ccc(CCS(=O)(=O)c3ccccc3)cc12 | -2.13% (inactive) |
| C[C@]12C[C@H](O)[C@H]3[C@@H](CCC4=CC(=O)CC[C@@]43C)[C@@H]1CC[C@@H]2C(=O)CO | -0.432% (inactive) |
| CSc1ccc2c(c1)N(CCC1CCCCN1C)c1ccccc1S2 (stereo unspecified) | -7.37% (inactive) |
| CC1=C(/C=C/C(C)=C/C=C/C(C)=C/C(=O)O)C(C)(C)CCC1 | 5.13% (inactive) |
| NC(=O)c1ncn([C@@H]2O[C@H](CO)[C@@H](O)[C@H]2O)n1 | -0.0026% (inactive) |
| CN(C)CCOC(C)(c1ccccc1)c1ccccn1 (stereo unspecified) | -0.462% (inactive) |
| C#CCN(C)Cc1ccccc1 | -9.48% (inactive) |
| C[C@](N)(Cc1ccc(O)cc1)C(=O)O | 0.834% (inactive) |
